# Assay results reported in PubChem BioAssay (NCI).
# Compounds without any hit were thinned out: in the full panel of roughly 79,000, 15% have a hit. A number with no mark means an inactive call. Activity calls are given as the source filed them. No stated cut-off is given here; in the data, active means growth inhibition above about 70%; inactive means the rest.
# How the values were obtained:
# [1] = NCI Yeast Anticancer Drug Screen. Data for the rad52 strain (AID 147);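 further: 0% = growth of vehicle-treated control cultures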; conditions: S. cerevisiae rad52 mutant growth inhibition, hits give high values
# How it was run: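 Vehicle-treated cultures served as the reference for growth inhibition of compound-exposed yeast bearing a DNA repair mutation.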
# [2] = NCI Yeast Anticancer Drug Screen. Data for the wt1 strain (AID 149);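 further: 0% = growth of vehicle-treated wt1 cultures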; conditions: S. cerevisiae wt1 strain (SPY 50644) growth inhibition, hits give high values
# How it was run: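 Growth inhibition read against vehicle controls after compound exposure of the wt1 yeast strain.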
# [3] = NCI Yeast Anticancer Drug Screen. Data for the rad50EPP+ strain (AID 151);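 further: 0% = growth of vehicle-treated control cultures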; conditions: S. cerevisiae rad50 mutant strain, hits give high values
# How it was run: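 In this screen, rad50EPP+ yeast were exposed to compounds. Growth inhibition was scored against vehicle-treated controls.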
# [4] = NCI Yeast Anticancer Drug Screen. Data for the mgt1 strain (AID 153); conditions: S. cerevisiae mgt1 mutant growth inhibition, hits give high values
# How it was run: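 mgt1 strain exposed; growth vs vehicle control recorded as inhibition.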
# [5] = NCI Yeast Anticancer Drug Screen. Data for the rad50 strain (AID 155);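 further: 0% = growth of vehicle-only cultures of the same strain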; conditions: S. cerevisiae rad50 strain growth inhibition, hits give high values
# How it was run: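 Readout: growth inhibition relative to vehicle-treated cultures. Compound exposure was carried out in a genetically defined yeast strain deficient in DNA damage repair.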
# [6] = NCI Yeast Anticancer Drug Screen. Data for the mec2-1 strain (AID 157); conditions: S. cerevisiae mec2-1 strain, hits give high values
# How it was run: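 Vehicle-treated cultures served as reference for growth inhibition of compound-exposed mec2-1 yeast.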
# [7] = NCI Yeast Anticancer Drug Screen. Data for the rad14 strain (AID 159);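 further: 0% = growth of vehicle-treated control cultures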; conditions: S. cerevisiae rad14 strain growth inhibition, hits give high values
# How it was run: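 Growth inhibition vs vehicle controls; genetically altered yeast strain (DNA damage repair defect) treated with test compounds.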
# [8] = NCI Yeast Anticancer Drug Screen. Data for the sgs1 mgt1 strain (AID 161);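 further: 0% = growth of cultures given vehicle only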; conditions: S. cerevisiae sgs1 mgt1 strain, hits give high values
# How it was run: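 Mutant yeast exposed to compound; growth scored against vehicle-only wells.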
# [9] = NCI Yeast Anticancer Drug Screen. Data for the CLN2oe strain (AID 163);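 further: 0% = growth of vehicle-only control cultures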; conditions: S. cerevisiae CLN2oe strain, hits give high values
# How it was run: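 Inhibition relative to vehicle-treated yeast is reported. Cells: strain with genetic alteration in cell-cycle control, grown with compound.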
# [10] = NCI Yeast Anticancer Drug Screen. Data for the cln2 rad14 strain (AID 165);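 further: 0% = growth equal to vehicle treated cultures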; conditions: S. cerevisiae cln2 rad14 strain, hits give high values
# How it was run: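 Each compound was tested on cln2 rad14 yeast. Inhibition of growth was calculated against vehicle-exposed controls.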
# [11] = NCI Yeast Anticancer Drug Screen. Data for the bub3 strain (AID 167); conditions: S. cerevisiae bub3 mutant strain, hits give high values
# How it was run: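 Readout: yeast growth inhibition, expressed relative to vehicle-only wells. The test organism is a mutant strain from a panel with lesions in DNA repair or checkpoint genes.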
# [12] = NCI Yeast Anticancer Drug Screen. Data for the wt2 strain (AID 169);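 further: 0% = growth of vehicle-treated yeast cultures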; conditions: S. cerevisiae wt2 strain growth inhibition, hits give high values
# How it was run: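 Inhibition of yeast growth was determined after compound treatment, normalised to controls receiving only vehicle.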
# [13] = NCI Yeast Anticancer Drug Screen. Data for the mlh1 strain (AID 171);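 further: 0% = growth of vehicle-treated control cultures of the same strain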; conditions: S. cerevisiae mlh1 strain growth inhibition, hits give high values
# How it was run: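 Vehicle-normalised growth inhibition of a repair- or checkpoint-altered yeast strain following compound treatment.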
# [14] = NCI Yeast Anticancer Drug Screen. Data for the sgs1 strain (AID 173);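 further: 0% = growth of vehicle-only control cultures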; conditions: S. cerevisiae sgs1 mutant, hits give high values
# How it was run: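 Screen format: yeast with repair or checkpoint alterations, compound exposure, growth read relative to vehicle.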
# [15] = NCI Yeast Anticancer Drug Screen. Data for the mlh1 rad18 strain (AID 175); conditions: S. cerevisiae mlh1 rad18 strain growth inhibition, hits give high values
# How it was run: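 Vehicle-treated cultures served as the reference for growth inhibition in a yeast strain carrying DNA damage repair alterations exposed to each compound.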
# [16] = NCI Yeast Anticancer Drug Screen. Data for the rad18 strain (AID 177); conditions: S. cerevisiae rad18 mutant growth inhibition, hits give high values
# How it was run: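 Test articles were incubated with altered yeast defective in DNA damage repair. Results are given as inhibition of growth versus vehicle.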
# [17] = at 5.0 µM (retest, dose inferred, filed as 0.5)
# [18] = at 50.0 µM (retest, dose inferred, filed as 5.0)
structure (smiles),measurement,setting,value
COC(=O)C(=O)c1c(-c2ccc(Cl)c(Cl)c2)[nH]c2[nH]n(-c3ccccc3)c(=O)c2c1=O,growth inhibition,[1]; at 1.2 µM,-2%
same,growth inhibition,[1]; at 3.7 µM,-5%
same,growth inhibition,[1]; at 11.0 µM,37%
same,growth inhibition,[1]; at 33.0 µM,55%
same,growth inhibition,[1]; at 100.0 µM,61%
same,growth inhibition,[2]; at 1.2 µM,-1%
same,growth inhibition,[2]; at 3.7 µM,-3%
same,growth inhibition,[2]; at 11.0 µM,24%
same,growth inhibition,[2]; at 33.0 µM,54%
same,growth inhibition,[2]; at 100.0 µM,55%
same,growth inhibition,[3]; at 1.2 µM,2%
same,growth inhibition,[3]; at 3.7 µM,0%
same,growth inhibition,[3]; at 11.0 µM,24%
same,growth inhibition,[3]; at 33.0 µM,56%
same,growth inhibition,[3]; at 100.0 µM,76% (active)
same,growth inhibition,[4]; at 1.2 µM,-2%
same,growth inhibition,[4]; at 3.7 µM,-2%
same,growth inhibition,[4]; at 11.0 µM,44%
same,growth inhibition,[4]; at 33.0 µM,68%
same,growth inhibition,[4]; at 100.0 µM,68%
same,growth inhibition,[5]; at 1.2 µM,0%
same,growth inhibition,[5]; at 3.7 µM,27%
same,growth inhibition,[5]; [17],-5%
same,growth inhibition,[5]; at 11.0 µM,22%
same,growth inhibition,[5]; at 33.0 µM,40%
same,growth inhibition,[5]; [18],85% (active)
same,growth inhibition,[5]; at 50.0 µM,93.1% (active)
same,growth inhibition,[5]; at 100.0 µM,65%
same,growth inhibition,[6]; at 1.2 µM,-2%
same,growth inhibition,[6]; at 3.7 µM,-7%
same,growth inhibition,[6]; [17],-7%
same,growth inhibition,[6]; at 11.0 µM,40%
same,growth inhibition,[6]; at 33.0 µM,57%
same,growth inhibition,[6]; [18],9%
same,growth inhibition,[6]; at 50.0 µM,82.8% (active)
same,growth inhibition,[6]; at 100.0 µM,63%
same,growth inhibition,[7]; at 1.2 µM,-1%
same,growth inhibition,[7]; at 3.7 µM,-1%
same,growth inhibition,[7]; at 11.0 µM,46%
same,growth inhibition,[7]; at 33.0 µM,62%
same,growth inhibition,[7]; at 100.0 µM,61%
same,growth inhibition,[8]; [17],-3%
same,growth inhibition,[8]; [18],83% (active)
same,growth inhibition,[8]; at 50.0 µM,43%
same,growth inhibition,[9]; at 1.2 µM,-6%
same,growth inhibition,[9]; at 3.7 µM,-13%
same,growth inhibition,[9]; at 11.0 µM,64%
same,growth inhibition,[9]; at 33.0 µM,64%
same,growth inhibition,[9]; at 100.0 µM,58%
same,growth inhibition,[10]; [17],-11%
same,growth inhibition,[10]; [18],81% (active)
same,growth inhibition,[10]; at 50.0 µM,87.5% (active)
same,growth inhibition,[11]; at 1.2 µM,-3%
same,growth inhibition,[11]; at 3.7 µM,-2%
same,growth inhibition,[11]; [17],-38%
same,growth inhibition,[11]; at 11.0 µM,51%
same,growth inhibition,[11]; at 33.0 µM,54%
same,growth inhibition,[11]; [18],84% (active)
same,growth inhibition,[11]; at 50.0 µM,82.5% (active)
same,growth inhibition,[11]; at 100.0 µM,55%
same,growth inhibition,[12]; at 1.2 µM,0%
same,growth inhibition,[12]; at 3.7 µM,5%
same,growth inhibition,[12]; at 11.0 µM,44%
same,growth inhibition,[12]; at 33.0 µM,57%
same,growth inhibition,[12]; at 100.0 µM,56%
same,growth inhibition,[13]; at 1.2 µM,-2%
same,growth inhibition,[13]; at 3.7 µM,-3%
same,growth inhibition,[13]; at 11.0 µM,36%
same,growth inhibition,[13]; at 33.0 µM,57%
same,growth inhibition,[13]; at 100.0 µM,57%
same,growth inhibition,[14]; at 1.2 µM,-1%
same,growth inhibition,[14]; at 3.7 µM,-1%
same,growth inhibition,[14]; at 11.0 µM,60%
same,growth inhibition,[14]; at 33.0 µM,61%
same,growth inhibition,[14]; at 100.0 µM,65%
same,growth inhibition,[15]; [17],-7%
same,growth inhibition,[15]; [18],80% (active)
same,growth inhibition,[15]; at 50.0 µM,94.5% (active)
same,growth inhibition,[16]; at 1.2 µM,-3%
same,growth inhibition,[16]; at 3.7 µM,-2%
same,growth inhibition,[16]; at 11.0 µM,3%
same,growth inhibition,[16]; at 33.0 µM,49%
same,growth inhibition,[16]; at 100.0 µM,77% (active)
